# Experimental data as given in PubChem BioAssay (Tox21).
# Several values for one entry are separate records, joined by “and”; a condition that tells them apart may be missing. Equal values may be shown once. Inconclusive results are not listed. A call without a number means that no potency is given here. Activity calls are given as the source filed them. Calls come from the whole dose curve.
# Experiment: qHTS assay for small molecule agonists of the p53 signaling pathway - cell viability (AID 651633); note: nearly all actives have a fitted effect of over 30% in size
# Conditions: p53RE-bla HCT-116 viability, ATP luminescence, 16 h; series mostly up to 83.3 µM
# Source text: National Center for Advancing Translational Sciences [NCATS]
# NIH Chemical Genomics Center [NCGC]
# U.S. Environmental Protection Agency [EPA]
# National Institutes of Environmental Health Sciences [NIEHS]
# National Toxicology Program [NTP]
# U.S. Food and Drug Administration [FDA]
# p53, a tumor suppressor protein, is activated following cellular insult, including DNA damage and other cellular stresses. The activation of p53 regulates cell fate by inducing DNA repair, cell cycle arrest, apoptosis, or cellular senescence. The activation of p53, therefore, is a good indicator of DNA damage and other cellular stresses. […] The activation of the reporter gene under culture conditions can be detected by fluorescence intensity. This cell line was used to screen the Tox21 compound library in a 1536-well plate format and to identify agonists that activate the p53 signaling pathway.
# Tox21 Assay Protocol Summary:
# The p53RE-bla cells were dispensed at 4,000 cells/5 ul/well in 1536-well black wall/clear bottom plates using a Multidrop dispenser. After the assay plates were incubated at a 37 C/5% CO2 incubator for 5 hours, 23 nL of compounds dissolved in DMSO, positive controls or DMSO only was transferred to the assay plate by a pin tool. The plates were incubated at 37 C for 16 hours. After 1 uL of LiveBLAzerTM B/G FRET substrate was added using a Flying Reagent Dispenser, the plates were incubated at room temperature for 2 hours, and fluorescence intensity was measured by an Envision plate reader.
# For cell viability readout that measures cytotoxicity, 4 ul/well of CellTiter-Glo reagent was added into the assay plates using a Flying Reagent Dispenser. After 30 min incubation at room temperature, the luminescence intensity in the plates was measured using a ViewLux plate reader.
# Potency is the fitted concentration of half-maximal effect.
row,SMILES,Potency
1,O=C1OC(O)C(C(Cl)Cl)=C1Cl (stereo not given),15.8 µM (active)
2,CC1(C)CCC(NC(=O)[C@@H](N)CCC(=O)O)CC1,inactive
3,COc1cc(/C=C/C(=O)CC(=O)/C=C/c2ccc(O)c(OC)c2)ccc1O,18.8 µM (active) and 54.8 µM (active)
4,N[C@@H](Cc1ccc(O)c(O)c1)C(=O)O,inactive
5,CCOc1ccc([N+](=O)[O-])cc1,62 µM (active)
6,CO/N=C(\C(=O)N[C@@H]1C(=O)N2C(C(=O)O)=C(CSc3cnns3)CS[C@H]12)c1csc(N)n1,inactive
7,CC(C)CCC[C@@H](C)[C@H]1CC[C@H]2[C@@H]3CC[C@@H]4C[C@H](O)CC[C@]4(C)[C@H]3CC[C@]12C,inactive
8,CNC(=O)C[C@@H](N)C(=O)N[C@@H](C(=O)N[C@@H]1C(=O)N2[C@@H]1SC(C)(C)[C@@H]2C(=O)O)c1ccc(O)cc1,inactive
9,O=C(O)c1cc(=O)c2c3nc4ccccc4oc-3cc(=O)c2[nH]1,inactive
10,CC(=O)OCC1=C(C(=O)O)N2C(=O)[C@@H](NC(=O)Cc3ccccc3)[C@H]2SC1,inactive
11,NS(=O)(=O)c1cc(Cl)c(Cl)c(S(N)(=O)=O)c1,inactive
12,O=C(O)/C=C/C(=O)Nc1ccc(S(=O)(=O)Nc2nccs2)cc1,inactive
13,FC(F)(F)COCC(F)(F)F,inactive
14,C[S+](CC[C@H](N)C(=O)O)C[C@H]1O[C@@H](n2cnc3c(N)ncnc32)[C@H](O)[C@@H]1O (stereo not given in full),inactive
15,CCN(CC)CCn1c(=O)c(Cc2ccc(OC)cc2)nc2ccccc21,inactive
16,CC(C)OC(=O)Nc1ccc2nc(-c3cscn3)[nH]c2c1,inactive
17,CC1(C)S[C@@H]2[C@H](N3C(=O)C(c4ccccc4)NC3(C)C)C(=O)N2[C@H]1C(=O)O (stereo not given in full),inactive
18,C[S+](C)CCC(N)C(=O)O (stereo not given),inactive
19,CCC(NC(C)C)C(O)c1ccc(O)c(O)c1 (stereo not given),inactive
20,CSCCC(N)C(=O)O (stereo not given),inactive

row,SMILES,Potency
1,S=C1NC=NC2N=CNC12 (stereo not given),0.545 µM (active)
2,NC(N)=NCCCCN=C(N)N,inactive
3,CN[C@@H]1[C@@H](O[C@H]2O[C@H](CO)[C@@H](N)[C@H](O)[C@H]2O)O[C@H]2C[C@@H](N)[C@@H](O[C@H]3[C@H](O)[C@@H](O)[C@H](N)C[C@@H]3N)O[C@@H]2[C@@H]1O,inactive
4,NCCCC[C@H](NC(=O)[C@@H]1CCCN1C(=O)[C@@H]1CSSC[C@H](N)C(=O)N[C@@H](Cc2ccc(O)cc2)C(=O)N[C@@H](Cc2ccccc2)C(=O)N[C@@H](CCC(N)=O)C(=O)N[C@@H](CC(N)=O)C(=O)N1)C(=O)NCC(N)=O,inactive
5,CCCCCCCCCCCCCCCCC(C(=O)O)C(O)(CC(=O)O)C(=O)O (stereo not given),29.8 µM (active)
6,Cc1c(N)nc([C@H](CC(N)=O)NC[C@H](N)C(N)=O)nc1C(=O)N[C@H](C(=O)N[C@H](C)[C@@H](O)[C@H](C)C(=O)N[C@H](C(=O)NCCc1nc(-c2nc(C(=O)NCCCCN=C(N)N)cs2)cs1)[C@@H](C)O)[C@@H](O[C@@H]1O[C@@H](CO)[C@@H](O)[C@H](O)[C@@H]1O[C@H]1O[C@H](CO)[C@@H](O)[C@H](OC(N)=O)[C@@H]1O)c1cnc[nH]1,inactive
7,CN1C(=O)C[C@@H](C(=O)N[C@@H](Cc2cnc[nH]2)C(=O)N2CCC[C@H]2C(N)=O)NC1=O,inactive
8,O=C(CCCN1CCN2CCCC2C1)c1ccc(F)cc1 (stereo not given),inactive
9,NCCO/C=C/[C@H](N)C(=O)O,inactive
10,C[C@H]1O[C@@H](O[C@H]2CC[C@@]3(C)[C@H](CC[C@@H]4[C@@H]3C[C@@H](O)[C@]3(C)[C@@H](C5=CC(=O)OC5)CC[C@]43O)C2)C[C@H](O)[C@@H]1O[C@H]1C[C@H](O)[C@H](O[C@H]2C[C@H](O)[C@H](O[C@@H]3O[C@H](CO)[C@@H](O)[C@H](O)[C@H]3O)[C@@H](C)O2)[C@@H](C)O1,0.168 µM (active)
11,CCCCCCCCCC(=O)NO,inactive
12,CCCCCN=C(N)N/N=C/c1c[nH]c2ccc(OC)cc12,inactive
13,CCOc1cc(CC(=O)N[C@@H](CC(C)C)c2ccccc2N2CCCCC2)ccc1C(=O)O,inactive
14,O=C1c2ccccc2-c2n[nH]c3cccc1c23,inactive
15,N[C@@H](Cc1cnc[nH]1)C(=O)O,inactive
16,COc1cc2c(cc1OC)[C@@H](Cc1cc(OC)c(OC)c(OC)c1)[N+](C)(CCCOC(=O)CC/C=C/CCC(=O)OCCC[N+]1(C)CCc3cc(OC)c(OC)cc3[C@H]1Cc1cc(OC)c(OC)c(OC)c1)CC2 (stereo not given in full),inactive
17,CCN1CCCC1CNC(=O)c1cc(S(=O)(=O)CC)ccc1OC (stereo not given),inactive
18,N=C(N)c1ccc(/C=C/c2ccc(C(=N)N)cc2O)cc1,inactive
19,CCOC(=O)[C@H](CCc1ccccc1)N[C@@H](C)C(=O)N1[C@H](C(=O)O)C[C@H]2CCCC[C@@H]21,inactive
20,Cc1cc(N)c2ccccc2[n+]1CCCCCCCCCC[n+]1c(C)cc(N)c2ccccc21,inactive
